“And” between values parts separate entries of the source, which are not always exact repeats. Identical values can stand only once. Compounds without any hit were thinned out: in the full panel of roughly 79,000, 15% have a hit. The source holds several records for some structures; these can differ, active in one and inactive in another. The source made the active and inactive calls. No stated cut-off is given here; in the data, active means growth inhibition above about 70%; inactive means the rest.
Experiment: NCI Yeast Anticancer Drug Screen. Data for the rad50 strain (AID 155);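 further: 0% = growth of vehicle-only cultures of the same strain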
Conditions: S. cerevisiae rad50 strain growth inhibition, stronger effect = higher value
Method: Growth inhibition of yeast strains with defined genetic alterations is measured as a screen for potential anti-cancer activity. Selected strains with alterations in DNA damage repair or cell cycle control were exposed to compounds and growth inhibition was measured relative to vehicle treated controls. The strain used in this assay is rad50

[1] = at 5.0 µM (retest, dose inferred, filed as 0.5)
[2] = at 50.0 µM (retest, dose inferred, filed as 5.0)

SMILES | growth inhibition [1] | growth inhibition [2] | growth inhibition (at 50.0 µM)
CCCCCCCCCCCCOC(=O)C(C)OC(C)=O (configuration not stated) | 1% (inactive) and 2% (inactive) | 99% (active) and 97% (active) | 98.8% (active) and 98.9% (active)
O=C(O)/C(=C(/c1ccccc1)c1ccc(Cl)cc1)c1ccccc1 | 35% (inactive) | 98% (active) | 98.2% (active) and 89.3% (active)
CCc1cc2c(cc1C(C)=O)C(C)(C)CCC2 | 6% (inactive) | 95% (active) | 98.5% (active)
COc1cc(O)c2c(c1)C(=O)c1cc3c(c(O)c1C2=O)C(OC1OC(C)C(OC)C(O)C1OC)C(OC)C(C)(O)C3=O (configuration not stated) | 81% (active) | 98% (active) | 98.8% (active) and 90.6% (active)
O=c1[nH]c(SCc2c(Cl)c(Cl)c(Cl)c(Cl)c2Cl)nc(=S)[nH]1 | 1% (inactive) | 76% (active) | 54.1% (inactive)
c1cc2c3c(c1)ccc1cccc(c13)COC2 | -21% (inactive) and -2% (inactive) | 10% (inactive) and 85% (active) | 86.3% (active) and 98% (active)
CC1=C(C(=O)Nc2c(C)cccc2C)C(c2ccc3c(c2)OCO3)C(C(=O)Nc2c(C)cccc2C)=C(C)N1 | 25% (inactive) | 25% (inactive) | 81.9% (active)
CC(=O)OC1OC(=O)C(C)(C(C)=O)C1C (configuration not stated) | 19% (inactive) | 95% (active) | 89.9% (active)
CC(NC(=O)C(N)Cc1ccccc1)C(=O)NC1C(CO)OC(n2cnc3c(N)ncnc32)C1O (configuration not stated) | 0% (inactive) | -1% (inactive) | 32.2% (inactive)
CN(C)Cc1cc(CN(C)C)c(O)c(CN(C)C)c1 | 8% (inactive) | 19% (inactive) | -34.9% (inactive) and 40.3% (inactive)
C[Si]1(C)CN(CCN)C[Si](C)(C)O1 | 3% (inactive) | 2% (inactive) | -3.85% (inactive) and 55.5% (inactive)
O=C1c2cc3c(cc2CC12Cc1ccccc1C2)CCC3 | 23% (inactive) | 21% (inactive) | 20% (inactive)
Nc1ccc(Cn2ccc3c4c(N)nc(N)nc4ccc32)cc1 | 14% (inactive) | 83% (active) | 33.7% (inactive)
O=c1cc[nH]cc1 | 2% (inactive) | 14% (inactive) | 7.55% (inactive) and 26.5% (inactive)

— PubChem BioAssay (NCI)
